In the library only some 2.1% were active in any assay of this set; here they are far more common.
NR2F2 inh – blocks human COUP-TFII nuclear receptor. HEK293T NGFI-A luciferase reporter, luminescence. P24468. inhibition, % at 8.6 µM. AID 686940. 0.7% of 370,000 active;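 active = inhibition above a per-plate cutoff, mean inhibition of test wells between control levels plus 3 SD, cut at about 38% in these data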;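 also: cells cotransfected with COUP-TFII expression vector driving the NGFI-A reporter; 0% = median of COUP-TF2 test wells and 100% = reporter-only cells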
Gli-Sufu antag – Gli-Sufu pathway antagonism. Sufu-KO-LIGHT fibroblasts, Gli luciferase reporter luminescence. inhibition, % at 5 µM. 0.74% of 340,000 active. AID 588413;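 active = inhibition above about 55%, limit read from the data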;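 also: 0% = DMSO-treated cells and 100% = wells with medium but no cells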
Env fusion inh – blocks HIV Env-driven cell-cell fusion | HeLa-JRFL Env/CEM21 cell fusion, luciferase | inhibition, % at 12.3 µM | 1.1% of 360,000 active | AID 651610;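 active = mean replicate inhibition score of at least 50 and every replicate individually at or above 50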;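 also: 0% = plate neutral controls and 100% = maraviroc near 300 nM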
aDG glyco act – alpha-DG glycosylation activation; 0.22% of 360,000 active; AID 624168; Pro5-aDG cells, alpha-DG glycosylation AlphaScreen (IIH6); 0% Pro5, 100% B10-LARGE cell signal; activation, % at 10 µM;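 active = activation of at least 8% versus controls, or a plate z-score of at least 8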;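 also: Pro5 are CHO cells carrying HIG-tagged alpha-DG that lacks glycosylation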
GalR3 antag – blocks the human galanin receptor 3; HEK293 GalR3-CNG cAMP membrane potential fluorescence; galR3 body fused to GalR1 C-terminus; 0.44% of 360,000 active; inhibition, % at 3 µM;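 active = inhibition above the screen-wide average plus 3 SD, cut at about 13% in these data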;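 also: forskolin and galanin both at EC90 stimulate the cells; cAMP rise reported by CNG channel membrane potential dye signal; 0% = forskolin plus galanin with DMSO and 100% = forskolin alone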
Target sequence (O60755 1-299 limits assumed): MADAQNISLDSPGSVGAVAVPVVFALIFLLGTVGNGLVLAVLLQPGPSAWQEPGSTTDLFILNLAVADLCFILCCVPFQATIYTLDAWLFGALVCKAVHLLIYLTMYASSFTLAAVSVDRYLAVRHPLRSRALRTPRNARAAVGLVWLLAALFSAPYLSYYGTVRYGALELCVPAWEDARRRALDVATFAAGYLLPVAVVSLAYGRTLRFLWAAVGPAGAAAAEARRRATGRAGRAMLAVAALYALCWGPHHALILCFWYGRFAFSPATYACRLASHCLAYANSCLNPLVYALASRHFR
* marks the source's active call; other numbers are inactive results; ! = not active in a repeat; [ ] = dose if it differs, or a comment.

C[C@@H]1CN([C@H](C)CO)C(=O)c2cc(C#CCN(C)C)cnc2O[C@@H]1CN(C)C(=O)c1ccc(F)cc1 was read as Env fusion inh -42.7[16.7 µM].
For CON(C)c1nc(OCCNC(=O)OCc2ccc(Cl)cc2Cl)nc(N(C)C)n1 the results were NR2F2 inh 9.9, Gli-Sufu antag 1.8, Env fusion inh 138.6*, aDG glyco act -0.1 and GalR3 antag -2.0.
For O=C(CCCN1C(=O)/C(=C/c2ccccc2Cl)SC1=S)NNC(=O)c1ccncc1 the results were NR2F2 inh 37.0, Gli-Sufu antag 5.9, Env fusion inh 17.1, aDG glyco act 0.0 and GalR3 antag -4.5.
For C[C@@]12C(=O)Nc3ccc(Br)cc3C(=O)N1[C@H]1c3cc(Br)ccc3OC[C@@H]1[C@@H]2c1ccccc1 the results were NR2F2 inh 1.5, Gli-Sufu antag 3.1, Env fusion inh 63.1*, aDG glyco act 0.1 and GalR3 antag -4.5.
For Cc1ccc(S(=O)(=O)N2[C@H](C(C)C)[C@H]3[C@H]4C(=O)N(c5ccccc5)C(=O)[C@H]4CC(=O)[C@H]3[C@@H]2c2ccccc2)cc1 the results were NR2F2 inh -7.5, Env fusion inh 59.2*, aDG glyco act -0.1 and GalR3 antag -3.6.
For COc1ccc(NC(=O)COC(=O)c2cc3c(s2)CCC3)cc1 the results were Gli-Sufu antag 5.2 and aDG glyco act 9.7*.
Screening COCCN(C(=O)CCl)C(C(=O)NC1CCCCC1)c1ccccc1C (stereo not given) returned NR2F2 inh -11.7, Gli-Sufu antag 31.6, Env fusion inh 60.1*, aDG glyco act 0.9 and GalR3 antag -4.5.
CCCNC(=O)C[C@@H]1C[C@H]2c3cc(NC(=O)Cc4ccncc4)ccc3O[C@H]2[C@H](CO)O1 was read as Env fusion inh 97.9*[16.7 µM].
Screening CCN1CCN(Cc2ccc(NC(=O)c3ccc(C)c(NC(=O)c4cncc(-c5cccs5)c4)c3)cc2C(F)(F)F)CC1 returned Gli-Sufu antag 72.3* and aDG glyco act -0.6.
O=C(NC1CCCC1)C(c1ccccc1)n1c(-c2cccs2)nc2ccccc21 (stereo not given) was read as NR2F2 inh -19.4, Env fusion inh 29.6, aDG glyco act -0.1 and GalR3 antag -5.8.
`O=C(Nc1cc(Cl)cc(Cl)c1)C1CCC(=O)N1Cc1ccccc1Cl` (stereo not given) gave NR2F2 inh 3.3, Gli-Sufu antag 2.6, Env fusion inh 53.4*, aDG glyco act 0.6 and GalR3 antag -4.2.
CCc1ccc(C2=NNC(=Nc3cccc(S(=O)(=O)N(C)C)c3)SC2)cc1 was read as NR2F2 inh 40.8*, Gli-Sufu antag 25.6, Env fusion inh 80.0*, aDG glyco act 1.0 and GalR3 antag -5.1.
For Cc1cccc(NC(=O)CSc2nc3ccccc3nc2N2CC(C)OC(C)C2)c1 (stereo not given) the results were NR2F2 inh -8.2, Gli-Sufu antag -15.2 and aDG glyco act -0.2.
`CO[C@H]1CC[C@H]2CCN(C)C(=O)[C@H](C)[C@@H](OC)CN(C)C(=O)c3cccc(C#N)c3OC[C@H]1O2` gave Env fusion inh -10.9[16.7 µM].
For N#CCC(=O)Nc1ccc(C(=O)OCC(=O)C23CC4CC(CC(C4)C2)C3)cc1 the results were NR2F2 inh -6.0, Gli-Sufu antag -7.7, Env fusion inh 0.9, aDG glyco act -0.1 and GalR3 antag -4.6.
For C[C@@H]1CN([C@H](C)CO)C(=O)CCCn2cc(nn2)CO[C@@H]1CN(C)Cc1cccc(O)c1 the results were Env fusion inh 15.7[16.7 µM].
For C[C@H](CO)N1C[C@H](C)[C@@H](CN(C)CC2CCCC2)Oc2cc(C3=CCCCC3)ccc2S1(=O)=O the results were Env fusion inh 56.3*[16.7 µM].
For O=C(CCN1CCCCC1)N[C@@H]1CC[C@H](CC(=O)N2CCC(Cc3ccccc3)CC2)O[C@@H]1CO the results were Env fusion inh -4.3[16.7 µM].
`CC=Cc1ccc2n(c1=O)C[C@@H]1[C@@H](CO)[C@H](C(=O)NCC)N(Cc3ccccc3Cl)[C@H]21` (mixture of isomers) gave Env fusion inh 0.2[16.7 µM].
`COCCn1c(=S)[nH]c2cc(C(=O)N3CCN(Cc4ccc5c(c4)OCO5)CC3)ccc2c1=O` gave NR2F2 inh 8.1, Gli-Sufu antag 0.0, Env fusion inh 86.4*, aDG glyco act 0.2 and GalR3 antag -6.6.
`COc1ccc(CCNC(=O)C2CCN(Cc3nc(-c4ccccc4F)oc3C)CC2)cc1OC` gave NR2F2 inh 7.5, Gli-Sufu antag 2.9, Env fusion inh -47.9, aDG glyco act 0.0 and GalR3 antag -3.1.
Screening COc1ccc(NC(=O)N(C)C[C@H]2Oc3ccc(NC(=O)Cc4ccccc4)cc3C(=O)N([C@@H](C)CO)C[C@@H]2C)cc1 returned Env fusion inh 12.5[16.7 µM].
`CC/C(=N\NC(=S)Nc1ccc(OC)cc1)c1ccc(OC(F)F)cc1` gave NR2F2 inh -30.7, Gli-Sufu antag -2.5, Env fusion inh -32.9, aDG glyco act 0.2 and GalR3 antag -8.7.
`Cc1nc2c(OCc3ccc(C(F)(F)F)cc3)cccn2c1N(C)C(=O)CCC1CCCC1` gave NR2F2 inh 16.8, Env fusion inh 60.7*, aDG glyco act 1.1 and GalR3 antag -6.5.
For CC1CN(C(=O)c2cc(S(=O)(=O)N(C)c3ccc(F)cc3)ccc2Cl)CC(C)O1 (stereo not given) the results were NR2F2 inh 17.6, Gli-Sufu antag 13.0, Env fusion inh 61.3*, aDG glyco act 0.0 and GalR3 antag -2.9.
For C[C@@H]1CN([C@H](C)CO)C(=O)Cc2cc(NC(=O)C3CCCCC3)ccc2O[C@H]1CN(C)C(=O)Nc1ccccc1 the results were Env fusion inh 6.8[16.7 µM].
`O=C(NCc1ccncc1)C12CC3CC(CC(Cl)(C3)C1)C2` gave NR2F2 inh 9.1, Gli-Sufu antag -19.5, Env fusion inh 14.1, aDG glyco act 0.0 and GalR3 antag 3.1.
O=C(Nc1ccc(F)cc1)NC1CCN(Cc2nnnn2Cc2ccco2)CC1 was read as NR2F2 inh 4.7, Gli-Sufu antag 8.6, Env fusion inh 61.0*, aDG glyco act 0.1 and GalR3 antag -1.0.
For CCOC(=O)[C@]12CCCC=C1N(Cc1ccccc1)C(=O)[C@H](CC(=O)NCc1ccc(OC)c(OC)c1)C2 the results were NR2F2 inh 4.1, Env fusion inh -0.5, aDG glyco act 2.3 and GalR3 antag -6.6.
Screening C[C@@H]1CN([C@@H](C)CO)C(=O)c2cc(NS(C)(=O)=O)ccc2O[C@H]1CN(C)CC1CCCCC1 returned Env fusion inh -6.3[16.7 µM].
COc1ccc(S(=O)(=O)N(C)C[C@@H]2Oc3cc(Br)ccc3S(=O)(=O)N([C@H](C)CO)C[C@@H]2C)cc1 was read as NR2F2 inh 2.8, Env fusion inh 57.3*!, aDG glyco act -0.1 and GalR3 antag -5.2.
Screening Cc1nn(Cc2c(F)c(F)c(F)c(F)c2F)c(C)c1NC(=O)c1ccc(COc2ccc(F)cc2)o1 returned NR2F2 inh 9.0, Gli-Sufu antag 17.6, Env fusion inh 67.1*, aDG glyco act 2.0 and GalR3 antag -11.8.
`S=C1NC2(CCCCCC2)NN1c1ccccc1` gave NR2F2 inh -4.0, Env fusion inh 55.4* and GalR3 antag -0.6.

Bioassay records (PubChem)
